# Assay results taken from PubChem BioAssay AID1159580 (chemical genetic matrix, 2015).
# “And” between values parts separate entries of the source, which are not always exact repeats. Identical values can stand only once. About 2,000 (36%) of roughly 5,500 compounds were called active. Inconclusive results (about 18%) are left out. Rule as the data show it: active = normalized growth mostly below about 0.91 (no sharp cut-off); inconclusive = no clear call, values can overlap the other calls; inactive = mostly above about 0.92. Some of the results follow.
# Test: chemical genetic growth profiling, strain panel (AID 1159580);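 also: tested at 20 µM; growth read once vehicle control cultures reached saturation at 30 °C; 1 = growth at the plate median or of vehicle wells; lower values mean less growth of the strain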
# Details: S. cerevisiae deletion strains, growth OD
compound,measurement,setting,value
C#C[C@]1(O)CCC2C3CCC4=Cc5oncc5C[C@]4(C)C3CC[C@@]21C (stereo partly specified),normalized growth,"locus YAL021C, strain ccr4, stronger effect = lower value",1.05 (inactive)
same,normalized growth,"locus YAL026C, strain drs2, stronger effect = lower value",0.977 (inactive)
same,normalized growth,"locus YAL030W, strain snc1, stronger effect = lower value",0.94 (inactive)
same,normalized growth,"locus YBL061C, strain skt5, stronger effect = lower value",0.941 (inactive)
same,normalized growth,"locus YBR009C, strain hhf1, stronger effect = lower value",0.918 (inactive)
same,normalized growth,"locus YBR021W, strain FUR4, stronger effect = lower value",1.01 (inactive)
same,normalized growth,"locus YBR023C, strain chs3, stronger effect = lower value",0.958 (inactive)
same,normalized growth,"locus YBR171W, strain sec66, stronger effect = lower value",0.937 (inactive)
same,normalized growth,"locus YBR229C, strain ROT2, stronger effect = lower value",0.898 (active)
same,normalized growth,"locus YBR231C, strain swc5, stronger effect = lower value",0.966 (inactive)
same,normalized growth,"locus YBR279W, strain paf1, stronger effect = lower value",0.969 (inactive)
same,normalized growth,"locus YCL011C, strain gbp2, stronger effect = lower value",0.97 (inactive)
same,normalized growth,"locus YCL016C, strain dcc1, stronger effect = lower value",0.996 (inactive)
same,normalized growth,"locus YCL029C, strain bik1, stronger effect = lower value",0.919 (inactive)
same,normalized growth,"locus YCL061C, strain MRC1, stronger effect = lower value",0.943 (inactive)
same,normalized growth,"locus YCL069W, strain vba3, stronger effect = lower value",0.956 (inactive)
same,normalized growth,"locus YCR088W, strain abp1, stronger effect = lower value",0.943 (inactive)
same,normalized growth,"locus YDL005C, strain med2, stronger effect = lower value",0.954 (inactive)
same,normalized growth,"locus YDL035C, strain GPR1, stronger effect = lower value",0.94 (inactive)
same,normalized growth,"locus YDL040C, strain nat1, stronger effect = lower value",0.958 (inactive)
same,normalized growth,"locus YDL074C, strain BRE1, stronger effect = lower value",0.725 (active)
same,normalized growth,"locus YDL101C, strain DUN1, stronger effect = lower value",0.906 (inactive)
same,normalized growth,"locus YDL185W, strain tfp1, stronger effect = lower value",0.932 (inactive)
same,normalized growth,"locus YDL192W, strain arf1, stronger effect = lower value",0.933 (inactive)
same,normalized growth,"locus YDR001C, strain nth1, stronger effect = lower value",0.961 (inactive)
same,normalized growth,"locus YDR069C, strain doa4, stronger effect = lower value",0.96 (inactive)
same,normalized growth,"locus YDR101C, strain arx1, stronger effect = lower value",0.887 (active)
same,normalized growth,"locus YDR137W, strain rgp1, stronger effect = lower value",0.859 (inactive)
same,normalized growth,"locus YDR150W, strain NUM1, stronger effect = lower value",0.929 (inactive)
same,normalized growth,"locus YDR159W, strain sac3, stronger effect = lower value",0.839 (active)
same,normalized growth,"locus YDR162C, strain NBP2, stronger effect = lower value",0.866 (inactive)
same,normalized growth,"locus YDR195W, strain ref2",0.978 (inactive)
same,normalized growth,"locus YDR297W, strain sur2, stronger effect = lower value",0.937 (inactive)
same,normalized growth,"locus YDR318W, strain mcm21, stronger effect = lower value",0.891 (active)
same,normalized growth,"locus YDR334W, strain swr1, stronger effect = lower value",0.965 (inactive)
same,normalized growth,"locus YDR335W, strain msn5, stronger effect = lower value",0.95 (inactive)
same,normalized growth,"locus YDR388W, stronger effect = lower value",0.957 (inactive)
same,normalized growth,"locus YDR392W, strain spt3, stronger effect = lower value",0.542 (active)
same,normalized growth,"locus YDR502C, strain sam2, stronger effect = lower value",0.887 (active)
same,normalized growth,"locus YEL003W, strain gim4, stronger effect = lower value",0.932 (inactive)
same,normalized growth,"locus YEL037C, strain rad23, stronger effect = lower value",0.971 (inactive)
same,normalized growth,"locus YEL061C, strain CIN8 (second series), stronger effect = lower value",0.958 (inactive)
same,normalized growth,"locus YEL061C, strain CIN8, stronger effect = lower value",0.93 (inactive)
same,normalized growth,"locus YER015W, strain faa2, stronger effect = lower value",0.961 (inactive)
same,normalized growth,"locus YER016W, strain bim1, stronger effect = lower value",0.969 (inactive)
same,normalized growth,"locus YER110C, stronger effect = lower value",0.933 (inactive)
same,normalized growth,"locus YER111C, strain swi4, stronger effect = lower value",0.978 (inactive)
same,normalized growth,"locus YER155C, strain BEM2 (second series), stronger effect = lower value",0.828 (active)
same,normalized growth,"locus YER155C, strain BEM2, stronger effect = lower value",0.903 (active)
same,normalized growth,"locus YER167W, strain BCK2, stronger effect = lower value",0.939 (inactive)
same,normalized growth,"locus YFR010W, strain ubp6, stronger effect = lower value",0.927 (inactive)
same,normalized growth,"locus YGL078C, strain dbp3, stronger effect = lower value",0.962 (inactive)
same,normalized growth,"locus YGL086W, strain mad1, stronger effect = lower value",0.85 (active)
same,normalized growth,"locus YGL167C, strain pmr1, stronger effect = lower value",0.942 (inactive)
same,normalized growth,"locus YGL173C, strain kem1, stronger effect = lower value",0.929 (inactive)
same,normalized growth,"locus YGL227W, strain vid30, stronger effect = lower value",0.958 (inactive)
same,normalized growth,"locus YGL240W, strain doc1, stronger effect = lower value",0.94 (inactive)
same,normalized growth,"locus YGL248W, strain PDE1, stronger effect = lower value",0.892 (inactive)
same,normalized growth,"locus YGL253W, strain hxk2, stronger effect = lower value",0.946 (inactive)
same,normalized growth,"locus YGR135W, strain pre9, stronger effect = lower value",0.999 (inactive)
same,normalized growth,"locus YGR252W, strain gcn5, stronger effect = lower value",0.99 (inactive)
same,normalized growth,"locus YHR013C, strain ard1, stronger effect = lower value",1.01 (inactive)
same,normalized growth,"locus YHR027C, strain rpn1, stronger effect = lower value",0.979 (inactive)
same,normalized growth,"locus YHR030C, strain SLT2, stronger effect = lower value",0.825 (active) and 0.957 (inactive)
same,normalized growth,"locus YHR079C, strain IRE1 (second series), stronger effect = lower value",0.924 (active)
same,normalized growth,"locus YHR079C, strain IRE1, stronger effect = lower value",0.964 (inactive)
same,normalized growth,"locus YHR094C, strain hxt1, stronger effect = lower value",0.939 (inactive)
same,normalized growth,"locus YHR129C, strain ARP1, stronger effect = lower value",0.889 (active)
same,normalized growth,"locus YHR142W, strain chs7, stronger effect = lower value",0.888 (inactive)
same,normalized growth,"locus YHR200W, strain rpn10, stronger effect = lower value",0.912 (active)
same,normalized growth,"locus YIL066C, strain RNR3, stronger effect = lower value",0.785 (active)
same,normalized growth,"locus YIL073C, strain SPO22, stronger effect = lower value",0.871 (inactive)
same,normalized growth,"locus YIL125W, strain kgd1, stronger effect = lower value",0.917 (active)
same,normalized growth,"locus YIR030C, strain dcg1, stronger effect = lower value",0.927 (active)
same,normalized growth,"locus YJL092W, strain hpr5, stronger effect = lower value",0.934 (inactive)
same,normalized growth,"locus YJL095W, strain BCK1 (second series), stronger effect = lower value",0.976 (inactive)
same,normalized growth,"locus YJL095W, strain BCK1, stronger effect = lower value",0.729 (active) and 0.973 (inactive)
same,normalized growth,"locus YJL115W, strain asf1, stronger effect = lower value",0.952 (inactive)
same,normalized growth,"locus YJL129C, strain trk1, stronger effect = lower value",0.83 (active)
same,normalized growth,"locus YJL134W, strain LCB3, stronger effect = lower value",0.944 (inactive)
same,normalized growth,"locus YJL154C, strain vps35, stronger effect = lower value",0.961 (inactive)
same,normalized growth,"locus YJL164C, strain tpk1, stronger effect = lower value",0.973 (inactive)
same,normalized growth,"locus YJL166W, strain qcr8, stronger effect = lower value",0.899 (active)
same,normalized growth,"locus YJL168C, strain set2, stronger effect = lower value",0.941 (inactive)
same,normalized growth,"locus YJL187C, strain SWE1 (second series), stronger effect = lower value",0.904 (inactive)
same,normalized growth,"locus YJR043C, strain POL32, stronger effect = lower value",0.93 (inactive)
